# Test results reported in PubChem BioAssay AID1508601 (ICCB-Longwood Screening Facility, Harvard Medical School, 2020).
# Out of some 5,700 compounds screened, about 85 (1%) were called active. The sample holds actives, similar compounds and a random draw of the others, so the mix is not that of the screen. Rule as the data show it: active = p53-positive nuclei above about 36% (passing the limit was not always enough); inactive = the rest. Peptide text beside a SMILES is read from it.
# Columns and labels:
# [1] = nuclear p53 accumulation, HPV+ cells – imaging, p53-positive nuclei imaging, 24 h, 48 h (AID 1508601); conditions: 24/48 h
# [2] = biological target: Cellular tumor antigen p53 (Homo sapiens) (UniProt P04637); test: as above; conditions: 24/48 h, stronger effect = higher value
# Chain of Cellular tumor antigen p53 (Homo sapiens) (P04637 whole entry, looked up): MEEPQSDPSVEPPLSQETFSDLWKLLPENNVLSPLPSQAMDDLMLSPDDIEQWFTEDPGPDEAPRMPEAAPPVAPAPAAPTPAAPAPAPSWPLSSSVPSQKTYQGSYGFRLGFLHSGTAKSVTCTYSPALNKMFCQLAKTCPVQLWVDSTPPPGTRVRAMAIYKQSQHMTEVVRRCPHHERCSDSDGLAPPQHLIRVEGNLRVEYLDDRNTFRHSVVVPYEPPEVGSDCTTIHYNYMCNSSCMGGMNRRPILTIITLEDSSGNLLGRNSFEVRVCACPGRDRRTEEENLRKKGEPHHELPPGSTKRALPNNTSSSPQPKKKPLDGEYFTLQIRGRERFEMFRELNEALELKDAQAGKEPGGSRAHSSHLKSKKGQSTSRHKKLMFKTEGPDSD
# [3] = measured here: cell number at 24 h, Library stock concentration: 10 mM
# [4] = measured here: cell number at 48 h, Library stock concentration: 10 mM
# [5] = Library stock concentration: 10 mM
# [6] = measured here: p53 positive nuclei at 24 h, Library stock concentration: 10 mM
# [7] = measured here: cell number at 24 h, Library stock concentration: 3.33 mM
# [8] = measured here: cell number at 48 h, Library stock concentration: 3.33 mM
# [9] = Library stock concentration: 3.33 mM
# [10] = measured here: p53 positive nuclei at 24 h, Library stock concentration: 3.33 mM
# [11] = measured here: cell number at 24 h, Library stock concentration: 80 uM
# [12] = measured here: cell number at 24 h, Library stock concentration: 400 uM
# [13] = measured here: cell number at 24 h, Library stock concentration: 2 mM
# [14] = measured here: cell number at 48 h, Library stock concentration: 80 uM
# [15] = measured here: cell number at 48 h, Library stock concentration: 400 uM
# [16] = measured here: cell number at 48 h, Library stock concentration: 2 mM
# [17] = Library stock concentration: 80 uM
# [18] = Library stock concentration: 400 uM
# [19] = Library stock concentration: 2 mM
# [20] = measured here: p53 positive nuclei at 24 h, Library stock concentration: 80 uM
# [21] = measured here: p53 positive nuclei at 24 h, Library stock concentration: 400 uM
# [22] = measured here: p53 positive nuclei at 24 h, Library stock concentration: 2 mM
smiles,measurement,setting,value
COc1ccc(CC(NC(=O)C(C)NC(=O)CN2CCOCC2)C(=O)NC(Cc2ccccc2)C(=O)[C@@]2(C)CO2)cc1 (stereo partly specified),"nuclei count, normalised","[1]; measured here: cell number at 24 h, Library stock concentration: 46 uM",107%
same,"nuclei count, normalised","[1]; measured here: cell number at 24 h, Library stock concentration: 278 uM",109%
same,"nuclei count, normalised","[1]; measured here: cell number at 24 h, Library stock concentration: 1.67 mM",57.1%
same,"nuclei count, normalised",[1]; [3],52.6%
same,"nuclei count, normalised","[1]; measured here: cell number at 48 h, Library stock concentration: 46 uM",113%
same,"nuclei count, normalised","[1]; measured here: cell number at 48 h, Library stock concentration: 278 uM",113%
same,"nuclei count, normalised","[1]; measured here: cell number at 48 h, Library stock concentration: 1.67 mM",43.8%
same,"nuclei count, normalised",[1]; [4],39.6%
same,"p53-positive nuclei, normalised",[2]; Library stock concentration: 46 uM,-0.326% (inactive)
same,"p53-positive nuclei, normalised",[2]; Library stock concentration: 278 uM,0.734% (inactive)
same,"p53-positive nuclei, normalised",[2]; Library stock concentration: 1.67 mM,103% (active)
same,"p53-positive nuclei, normalised",[2]; [5],102% (active)
same,"p53-positive nuclei, normalised","[2]; measured here: p53 positive nuclei at 24 h, Library stock concentration: 46 uM",-0.151%
same,"p53-positive nuclei, normalised","[2]; measured here: p53 positive nuclei at 24 h, Library stock concentration: 278 uM",0.483%
same,"p53-positive nuclei, normalised","[2]; measured here: p53 positive nuclei at 24 h, Library stock concentration: 1.67 mM",146%
same,"p53-positive nuclei, normalised",[2]; [6],144%
COCC(NC(=O)c1cnc(C)s1)C(=O)NC(COC)C(=O)NC(Cc1ccccc1)C(=O)C1(C)CO1 (stereo unspecified),"nuclei count, normalised",[1]; [7],50.4%
same,"nuclei count, normalised",[1]; [8],40.7%
same,"p53-positive nuclei, normalised",[2]; [9],96.5% (active)
same,"p53-positive nuclei, normalised",[2]; [10],116%
CC(C)C(N)C(=O)NC(Cc1ccccc1)C(=O)O (stereo unspecified),"nuclei count, normalised",[1]; [11],118%
same,"nuclei count, normalised",[1]; [12],113%
same,"nuclei count, normalised",[1]; [13],112%
same,"nuclei count, normalised",[1]; [3],113%
same,"nuclei count, normalised",[1]; [14],107%
same,"nuclei count, normalised",[1]; [15],100%
same,"nuclei count, normalised",[1]; [16],103%
same,"nuclei count, normalised",[1]; [4],102%
same,"p53-positive nuclei, normalised",[2]; [17],-0.188% (inactive)
same,"p53-positive nuclei, normalised",[2]; [18],0.0868% (inactive)
same,"p53-positive nuclei, normalised",[2]; [19],-0.0686% (inactive)
same,"p53-positive nuclei, normalised",[2]; [5],-0.0304% (inactive)
same,"p53-positive nuclei, normalised",[2]; [20],-0.0726%
same,"p53-positive nuclei, normalised",[2]; [21],-0.0759%
same,"p53-positive nuclei, normalised",[2]; [22],0.0367%
same,"p53-positive nuclei, normalised",[2]; [6],-0.118%
CSCCC(NC=O)C(=O)NC(CC(C)C)C(=O)NC(Cc1ccccc1)C(=O)O (stereo unspecified),"nuclei count, normalised",[1]; [11],96%
same,"nuclei count, normalised",[1]; [12],92.8%
same,"nuclei count, normalised",[1]; [13],99%
same,"nuclei count, normalised",[1]; [3],101%
same,"nuclei count, normalised",[1]; [14],97.1%
same,"nuclei count, normalised",[1]; [15],91.9%
same,"nuclei count, normalised",[1]; [16],96.7%
same,"nuclei count, normalised",[1]; [4],99.8%
same,"p53-positive nuclei, normalised",[2]; [17],-0.172% (inactive)
same,"p53-positive nuclei, normalised",[2]; [18],-0.159% (inactive)
same,"p53-positive nuclei, normalised",[2]; [19],-0.166% (inactive)
same,"p53-positive nuclei, normalised",[2]; [5],-0.212% (inactive)
same,"p53-positive nuclei, normalised",[2]; [20],-0.106%
same,"p53-positive nuclei, normalised",[2]; [21],-0.0972%
same,"p53-positive nuclei, normalised",[2]; [22],-0.166%
same,"p53-positive nuclei, normalised",[2]; [6],-0.105%
O=C(Cc1ccc(-c2ccc(OCCN3CCOCC3)cc2)cn1)NCc1ccccc1,"nuclei count, normalised",[1]; [11],42.9%
same,"nuclei count, normalised",[1]; [12],41.4%
same,"nuclei count, normalised",[1]; [13],40%
same,"nuclei count, normalised",[1]; [7],41.1%
same,"nuclei count, normalised",[1]; [3],39.3%
same,"nuclei count, normalised",[1]; [14],27.3%
same,"nuclei count, normalised",[1]; [15],26.6%
same,"nuclei count, normalised",[1]; [16],28.3%
same,"nuclei count, normalised",[1]; [8],30.8%
same,"nuclei count, normalised",[1]; [4],26.9%
same,"p53-positive nuclei, normalised",[2]; [17],3.36% (inactive)
same,"p53-positive nuclei, normalised",[2]; [18],4.39% (inactive)
same,"p53-positive nuclei, normalised",[2]; [19],2.81% (inactive)
same,"p53-positive nuclei, normalised",[2]; [9],2.58% (inactive)
same,"p53-positive nuclei, normalised",[2]; [5],4.55% (inactive)
same,"p53-positive nuclei, normalised",[2]; [20],-0.0362%
same,"p53-positive nuclei, normalised",[2]; [21],1.51%
same,"p53-positive nuclei, normalised",[2]; [22],1.32%
same,"p53-positive nuclei, normalised",[2]; [10],0.97%
same,"p53-positive nuclei, normalised",[2]; [6],1.31%
CC(C)c1nc(CN(C)C(=O)NC(CCN2CCOCC2)C(=O)NC(CCC(Cc2ccccc2)NC(=O)OCc2cncs2)Cc2ccccc2)cs1 (stereo unspecified),"nuclei count, normalised",[1]; [7],98.1%
same,"nuclei count, normalised",[1]; [8],96.3%
same,"p53-positive nuclei, normalised",[2]; [9],4.22% (inactive)
same,"p53-positive nuclei, normalised",[2]; [10],4.44%
CC(C)CC(CC(=O)NO)C(=O)NC(Cc1ccc2ccccc2c1)C(=O)NC(C)C(=O)NCCN (stereo unspecified),"nuclei count, normalised",[1]; [7],109%
same,"nuclei count, normalised",[1]; [8],104%
same,"p53-positive nuclei, normalised",[2]; [9],0.0444% (inactive)
same,"p53-positive nuclei, normalised",[2]; [10],-0.208%
COc1ccc(CC(NC(=O)C(C)NC(=O)CN2CCOCC2)C(=O)NC(Cc2ccccc2)C(=O)[C@]2(C)CO2)cc1 (stereo partly specified),"nuclei count, normalised",[1]; [7],46%
same,"nuclei count, normalised",[1]; [8],38.7%
same,"p53-positive nuclei, normalised",[2]; [9],106% (active)
same,"p53-positive nuclei, normalised",[2]; [10],126%
COC(=O)C(Cc1ccccc1)NC(=O)C(N)CC(=O)O (stereo not drawn) (H-Asp-Phe-OMe; configuration not given here),"nuclei count, normalised",[1]; [7],101%
same,"nuclei count, normalised",[1]; [8],94.9%
same,"p53-positive nuclei, normalised",[2]; [9],-0.0669% (inactive)
same,"p53-positive nuclei, normalised",[2]; [10],-0.12%
COC(=O)[C@H](Cc1ccccc1)NC(=O)[C@@H](N)CC(=O)O (H-Asp-Phe-OMe),"nuclei count, normalised","[1]; measured here: cell number at 24 h, concentration not given here",91.1%
same,"nuclei count, normalised","[1]; measured here: cell number at 48 h, concentration not given here",92%
same,"p53-positive nuclei, normalised",[2]; concentration not given here,-0.024% (inactive)
same,"p53-positive nuclei, normalised","[2]; measured here: p53 positive nuclei at 24 h, concentration not given here",-0.251%
CC(C)CC(NC(=O)C(CCc1ccccc1)NC(=O)CN1CCOCC1)C(=O)NC(Cc1ccccc1)C(=O)NC(CC(C)C)C(=O)[C@@]1(C)CO1 (stereo partly specified),"nuclei count, normalised",[1]; [7],36.4%
same,"nuclei count, normalised",[1]; [8],30.5%
same,"p53-positive nuclei, normalised",[2]; [9],104% (active)
same,"p53-positive nuclei, normalised",[2]; [10],117%
